Many of the other results were omitted from the sample, so hits are more common in it than they were.
FECH block: inhibitors of human ferrochelatase, primary screen, biochemical, purified FECH, Ni-mesoporphyrin absorbance. Ferrochelatase, mitochondrial (Homo sapiens), P22830. Ni-mesoporphyrin absorbance 550 nm. calls only at 10 µM (by protocol). 20,000 tested, 3.3% active. AID 1671448, 2021;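 active means enzyme reaction rate more than 3 SD below the solvent-only control wells on the same plate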;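 further: lower slope than DMSO wells means FECH inhibition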
Target sequence (P22830 whole entry, looked up): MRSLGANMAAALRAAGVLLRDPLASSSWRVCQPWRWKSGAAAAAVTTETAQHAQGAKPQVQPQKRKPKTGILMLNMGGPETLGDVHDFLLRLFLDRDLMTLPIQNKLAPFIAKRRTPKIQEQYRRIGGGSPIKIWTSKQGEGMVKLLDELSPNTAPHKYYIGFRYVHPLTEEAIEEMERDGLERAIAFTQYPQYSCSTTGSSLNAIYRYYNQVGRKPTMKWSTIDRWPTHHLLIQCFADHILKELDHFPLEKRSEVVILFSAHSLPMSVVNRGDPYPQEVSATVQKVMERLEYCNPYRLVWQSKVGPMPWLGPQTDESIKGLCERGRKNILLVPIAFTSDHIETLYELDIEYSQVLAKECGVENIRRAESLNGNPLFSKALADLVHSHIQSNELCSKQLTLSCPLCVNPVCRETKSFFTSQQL
Calls only; 0 = inactive; + = active, no number.

SMILES | FECH block
O=C(Nc1nc2n(n1)C(c1ccc(F)cc1)C=C(c1ccc(Cl)cc1)N2)c1ccc(F)cc1 (centres undefined) | 0
Cn1nnc(-c2ccc(C(=O)Nc3cnc4n3CCCC4)cc2)n1 | +
Cc1ccc(Cl)cc1N1CCN(S(=O)(=O)c2cc(C(=O)N3CCCCC3)cs2)CC1 | 0
CN(C)CCCn1c(=O)c2cnc(-c3cccs3)nc2n(C)c1=O | 0
CCc1noc(CN(CC)C(=O)C(C)n2cnc3ccccc32)n1 (centres undefined) | +
CCC(C(=O)Nc1cc(C)nn1-c1ncnc2c1cnn2-c1ccc(Cl)cc1)c1ccccc1 (centres undefined) | 0
CCc1c(C)nc2ncnn2c1Sc1ccccc1NC(=O)COc1ccc(Cl)cc1 | 0
CCc1c(C)nc2ncnn2c1Sc1ccc(NS(=O)(=O)c2cc(Cl)ccc2OC)cc1 | +
Cc1nn(-c2ccc(F)cc2)c(C)c1Cn1ccnc1C(C)C | 0
Cc1ccn2c(=O)cc(COc3cccc(NC(=O)c4ccccc4C)c3)nc2c1 | 0
COc1ccc(CNS(=O)(=O)c2cc(N3C(=O)CCS3(=O)=O)ccc2OC)cc1 | 0
Cc1ccsc1-c1cn(CC(CO)Cc2ccco2)nn1 (centres undefined) | 0
O=C(NC1CCCC1)c1nc[nH]c1C(=O)NC1CC1 | 0
CN1C(=O)c2ccccc2Sc2cc(-c3noc(COc4ccc(F)cc4)n3)ccc21 | 0
FC(F)(F)c1ccc(-c2ccnc3[nH]ccc23)nc1 | 0
CCCc1cc(=O)n2[nH]c(CNc3cc(Cl)ccc3OC)nc2n1 | 0
Cc1nc(NC(=O)NCc2cc3ccccc3s2)nn1C | 0
CCOc1ccc2nc(NC(=O)CCCc3nc4cccnc4n3Cc3ccc(F)cc3)sc2c1 | 0
CC(Cc1cnccn1)NC(=O)c1cc(-c2ccccc2)nn1C (centres undefined) | 0
O=C(Nc1nc2n(n1)C(c1c(F)cccc1Cl)C=C(c1ccccc1)N2)c1ccccc1 (centres undefined) | +
Cc1cc(C)n(-c2cccc(-c3nccn3C(C)c3ncnn3C)c2)n1 (centres undefined) | 0
COc1ccc(NC(=O)N2CCN(CCn3c(C)nc4cccnc43)CC2)cc1Cl | 0
Cc1cccc(NCc2cc(=O)n3[nH]c(NCc4ccccc4Cl)nc3n2)c1C | 0
Cc1ccc(CN2CCN(CC(=O)Nc3cc(C)cc(C)c3)S2(=O)=O)cc1 | 0
Fc1ccc(CN(Cc2ccncc2)Cc2c(Cl)cncc2Cl)cc1 | 0
SMILES | FECH block
CCc1c(C)nc2ncnn2c1Sc1ccc(NS(=O)(=O)c2ccc(OC)c(OC)c2)cc1 | 0
CCC1(CO)CCCN(C(=O)Nc2nnc(C)s2)C1 (centres undefined) | 0
CC(C)(O)C#Cc1cccc(C(=O)N2CCc3nc[nH]c3C2)c1 | 0
CCc1nc(CN(C)Cc2ccc(OC)c(C)c2C)no1 | 0
O=C(c1csc(S(=O)(=O)Nc2cccnc2)c1)N1CCCC1 | 0
COc1cccc(NCc2cc(=O)n3[nH]c(NCc4ccc(F)cc4)nc3n2)c1 | 0
CCOc1ccc(S(=O)(=O)N2CCN(c3nc(C)cc(N4CCCCC4)n3)CC2)cc1 | 0
COc1ccc(NC(=O)CN2CCCN(Cc3ccccc3Cl)S2(=O)=O)cc1Cl | +
CC(=O)c1cccc(-c2ccnc3[nH]ccc23)c1 | +
CCc1c(C)nc2ncnn2c1Sc1ccc(NC(=O)Nc2cccc(C(=O)OC)c2)cc1 | 0
COc1ccnc(CN2CCC(c3ccc(C(=O)O)cc3)C2)c1OC (centres undefined) | 0
CN(C1CCS(=O)(=O)C1)S(=O)(=O)c1ccc(N2C(=O)CCS2(=O)=O)cc1 (centres undefined) | 0
COc1ccc(OC)c(Nc2nc(NCc3ccccc3)nc3c2cnn3-c2ccccc2)c1 | 0
CCc1csc(CNC(=O)c2ncc[nH]2)n1 | +
CS(=O)(=O)c1ccc(-n2ccnc2-c2ccccn2)cc1 | 0
COC(C)(C)CC(C)NCc1noc(C2CCCC2)n1 (centres undefined) | 0
CSc1nc(NCCN(C)C)c(C#N)c(-c2ccc(C)cc2)n1 | 0
Cc1ccc(-c2cc(C(=O)Nc3ccc(S(N)(=O)=O)cc3)no2)cc1 | 0
O=C(NC1CC1)C1CCN(c2ccc(-c3ccccc3)nn2)CC1 | +
CCc1c(C)nc2ncnn2c1Sc1ccc(NC(=O)Nc2ccsc2C(=O)OC)cc1 | +
CCc1csc(CNC(=O)c2ccc(-c3ncn[nH]3)cc2)n1 | 0
OC1CCN(c2ccnc(/C=C/c3ccccc3)n2)C1 (centres undefined) | 0
CC(c1ccon1)N(C)C(=O)c1scc2c1CCCC2 (centres undefined) | 0
COc1ccc(N2C(=O)CCS2(=O)=O)cc1S(=O)(=O)N1CCN(C(C)=O)CC1 | 0
CC(C)c1ccc2c(c1)-c1ccccc1S(=O)(=O)N2CC(=O)NCCN1CCOCC1 | 0
SMILES | FECH block
CC(C)c1ccc2c(c1)-c1ccccc1S(=O)(=O)N2CC(=O)Nc1cccc(F)c1 | +
CCc1c(C)nc2ncnn2c1Sc1ccc(NC(=O)Nc2cc(OC)cc(OC)c2)cc1 | 0
CCc1ccc2c(c1)-c1ccccc1S(=O)(=O)N2CC(=O)NCc1ccncc1 | +
COc1cccc(NC(=O)N2CCC(n3cnc4cccnc43)CC2)c1 | +
CCc1nc(OCC(=O)NCc2ccccn2)c2c(-c3ccc(F)cc3)noc2n1 | 0
CCC(C)N(Cc1cccnc1)C(=O)c1cccc2c1OCCO2 (centres undefined) | 0
O=C(CSCc1nc(-c2ccccc2)no1)Nc1ccc2c(c1)OCO2 | 0
Cc1nn(C)c(C)c1CN(C(=O)CCc1nc(-c2ccco2)no1)C(C)C | 0
O=c1cc(CNc2ccccc2F)nc2nc(NCc3ccccc3)[nH]n12 | 0
CCc1c(C)nc2ncnn2c1Sc1ccc(NC(C)=O)cc1 | 0
CN(C(=O)c1ccc2ncsc2c1)C1CCCc2ccccc21 (centres undefined) | 0
COc1ccccc1CNc1nc(Nc2ccc(F)cc2)c2cnn(-c3ccccc3)c2n1 | 0
COc1cc2c(cc1-c1nccn1-c1ccc3nc(CO)[nH]c3c1)CCC2 | 0
Cc1cccc(S(=O)(=O)N2CCN(c3nc(C)cc(N(C)C)n3)CC2)c1 | 0
Cc1ccn2c(=O)cc(COc3cccc(NC(=O)C(C)C)c3)nc2c1 | +
COc1ccc(C(=O)Nc2ccc(Nc3nc(C)cc(N4CCCC4)n3)cc2)cc1 | 0
Cc1ccc(NCc2cc(=O)n3[nH]c(NCc4ccccc4)nc3n2)cc1 | 0
CC(=O)Nc1ccc(S(=O)(=O)NCc2nc3cccnc3n2C2CCCC2)cc1 | 0
CCOc1ccccc1NC(=O)CN1CCCN(Cc2cccc(F)c2)S1(=O)=O | 0
CC(C)c1cc(=O)n2[nH]c(CNc3ccc(Br)cc3)nc2n1 | +
Cc1cccc(Cn2cc(C(=O)Nc3ccccc3C)ccc2=O)c1 | 0
CCCNC(=O)Cn1c(=O)n(Cc2ccc(C(=O)NC(C)C)cc2)c(=O)c2cc(OC)c(OC)cc21 | 0
CSc1nc(NCCN2CCOCC2)c(C#N)c(-c2ccccc2)n1 | 0
CN(C)C1CCCN(C(=O)CCC(=O)c2cccc3ccccc23)CC1 (centres undefined) | 0
COc1ccc(NC(=O)CN2CCCN(Cc3ccc(C)cc3)S2(=O)=O)cc1 | 0
CCc1ccccc1NC(=O)C(=O)N1CCC2(CCN(C)C2)CC1 | 0
O=C(CN1c2ccc(F)cc2-c2ccccc2S1(=O)=O)Nc1ccccc1C(=O)N1CCCCC1 | 0
Cc1cc(C(=O)N2C[C@@H](N)C[C@H]2C(=O)NC(C)C)c(-c2ccccc2)o1 | 0
CCc1ccc(S(=O)(=O)Nc2cnc(N(C)Cc3ccccc3)c(C(=O)O)c2)cc1 | 0

Source: PubChem BioAssay
